Source: PubChem BioAssay
Measured potencies and affinities stand elsewhere. Active and inactive are the calls of the source. How the calls were made is not given here.

Target: Plasmodium falciparum protein kinase 6 (PK6, PF3D7_1337100) (UniProt Q8IDW1)
Experiment: PfPK6 kinase inhibitors, biochemical, TCAMS library (AID 1159586)
Details: recombinant PfPK6, Kinase-Glo ATP depletion luminescence

Plasmodium falciparum protein kinase 6 (PK6, PF3D7_1337100), sequence (Q8IDW1 1-305): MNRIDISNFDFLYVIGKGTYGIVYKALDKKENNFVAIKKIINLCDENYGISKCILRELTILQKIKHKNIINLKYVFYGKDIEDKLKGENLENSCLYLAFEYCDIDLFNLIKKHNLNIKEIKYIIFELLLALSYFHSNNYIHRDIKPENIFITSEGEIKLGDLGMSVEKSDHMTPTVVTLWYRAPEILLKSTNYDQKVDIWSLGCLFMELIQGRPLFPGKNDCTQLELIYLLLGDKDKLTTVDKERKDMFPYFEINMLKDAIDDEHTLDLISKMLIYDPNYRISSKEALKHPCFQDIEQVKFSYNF

outcome, inactive:
CCN1CCC(N(Cc2ccc(-c3ccc(Cl)cc3)cc2)C(=O)Cn2c(CCc3cccc(F)c3F)cc(=O)c3ccccc32)CC1
O=C(c1ccc(Cl)cc1)C1CCCN(C2CCN(CCc3ccccc3)CC2)C1 (stereo not given)
N#Cc1ccc2c(c1)CCN(CCC1CCC(NC(=O)c3cc4cccc([N+](=O)[O-])c4[nH]3)CC1)C2 (stereo not given)
CCCCNC(=O)C(C)NC(=O)c1ccc(O)c(-c2ccc(Cl)c(Cl)c2)c1 (stereo not given)
CCN(CC)CCOc1ccc(C(O)(C#CC(O)(c2ccc(Br)cc2)c2ccc(OCCN(CC)CC)cc2)c2ccc(Br)cc2)cc1 (stereo not given)
CC(=O)c1ccc(Nc2c(C(N)=O)cnc3cc(-c4c(C)noc4C)ccc23)cc1
O=C(/C=C/c1c[nH]c2ccccc12)NCCCCCN1CCC(c2c[nH]c3ccccc23)CC1
CN1CCCC1CCNCc1ccc(-c2ccc(CNCCc3ccccc3)cn2)cc1 (stereo not given)
NC1=NC(c2ccccc2)(c2ccccc2)C(=O)N1Cc1ccc(-c2cccnc2)cc1
CCCCCCNC(=O)C1Cc2c([nH]c3ccc(C)cc23)C2(CCN(Cc3ccccc3)CC2)N1 (stereo not given)
Cc1ccc2nc(C)cc(NN=CC=Cc3ccccc3)c2c1
CCOc1c(CNCCCNc2cc(=O)c3ccccc3[nH]2)cc(I)cc1OC
CC(=O)CSC(C=Cc1ccc(N(C)C)cc1)=Nc1ccccc1
N#Cc1ccc(N(CCOc2ccc3c(c2)CCC(=O)N3)Cc2ccccc2C(F)(F)F)cc1C(F)(F)F
COc1ccccc1CC1CCCN(C2CCC(NC(=O)c3cc4ccccc4[nH]3)CC2)C1 (stereo not given)
